BCLXL inh: Bcl-xL (human) inhibition | Q07817 | GST-Bcl-xL / FITC-Bim BH3 peptide fluorescence polarization | inhibition, % at 10.9 µM | 0.7% of 320,000 active | AID 2129;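 active means inhibition above the mean of all tested compounds plus 3 SD, cutoff set per campaign, cut at about 30% in these data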;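 further: 0% = DMSO wells and 100% = unlabeled Bim-BH3 peptide competitor; inhibitors lower millipolarization by displacing the labeled peptide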
Target sequence (Q07817 whole entry, looked up): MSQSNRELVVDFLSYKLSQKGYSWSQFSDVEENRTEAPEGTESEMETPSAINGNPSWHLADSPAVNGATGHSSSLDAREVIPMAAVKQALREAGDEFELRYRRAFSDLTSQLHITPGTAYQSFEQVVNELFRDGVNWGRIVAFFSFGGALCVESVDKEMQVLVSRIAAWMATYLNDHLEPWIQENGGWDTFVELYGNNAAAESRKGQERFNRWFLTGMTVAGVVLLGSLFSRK
Bcl-XL Bim block: inhibitors of Bim-Bcl-XL interaction, human | Q07817 | Bim peptide-Bcl-XL binding, bead flow cytometry, fluorescence | inhibition, % at 10 µM | 0.04% of 190,000 active
Bim-Bcl-W: inhibitors of Bim-Bcl-W interaction, human; Q92843; bead-based flow cytometry, Bim peptide-Bcl-W binding; inhibition, % at 10 µM; 0.02% of 190,000 active;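 further: 0% = bound tracer without compound and 100% = peptide blocker; higher means less fluorescent Bim peptide bound to Bcl-W beads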
Target sequence (Q92843 whole entry, looked up): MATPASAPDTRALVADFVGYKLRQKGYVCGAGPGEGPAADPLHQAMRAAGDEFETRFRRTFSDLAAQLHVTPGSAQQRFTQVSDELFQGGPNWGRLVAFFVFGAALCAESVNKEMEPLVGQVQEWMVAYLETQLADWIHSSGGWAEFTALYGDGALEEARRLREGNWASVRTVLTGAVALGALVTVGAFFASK
Bim-Bcl-B: inhibitors of Bim-Bcl-B interaction, human; Q9HD36; bead-based flow cytometry, Bim peptide-Bcl-B binding; inhibition, % at 10 µM; 0.073% of 190,000 active;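 further: 0% = tracer peptide without compound and 100% = reference inhibitor peptide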
Target sequence (Q9HD36 whole entry, looked up): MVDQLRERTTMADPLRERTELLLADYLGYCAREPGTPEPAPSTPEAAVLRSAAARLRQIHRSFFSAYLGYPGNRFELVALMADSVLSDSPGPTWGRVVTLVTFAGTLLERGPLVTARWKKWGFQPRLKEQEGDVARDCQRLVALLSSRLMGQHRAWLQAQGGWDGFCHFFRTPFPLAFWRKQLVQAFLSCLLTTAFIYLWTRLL
Bim-Bcl-2: inhibitors of Bim-Bcl-2 interaction, human; Bead-based flow cytometry, Bim peptide-Bcl-2 binding; 0.06% of 190,000 active; AID 950; inhibition, % at 10 µM; P10415; in the data active means inhibition above about 40%;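 further: 0% = no compound wells with probe peptide and 100% = reference peptide inhibitor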
Bfl-1 Bim block: human Bim-Bfl-1 interaction inhibition. Q16548. Bead-based flow cytometry, Bim-Bfl-1 binding inhibition. inhibition, % at 10 µM. 0.12% of 190,000 active;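 further: 0% = wells without compound plus tracer and 100% = blocker peptide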
* = called active by the depositor. The list is not random: actives were taken first. Their share in the collection is about 0.81%. Unless noted, no stated cut-off is given here; in the data, active means inhibition above about 40%.

How did COc1cccc(CC(=O)Nc2cc(S(=O)(=O)N3CCOCC3)ccc2N2CCN(C)CC2)c1 do in these assays?
BCLXL inh: -2

How did CCc1ccc[n+](-c2[nH]c(=O)sc2/C=N/N=C(\N)[O-])c1 do in these assays?
BCLXL inh: 3

How did CCCCOC(=O)c1ccc(NC(=O)COC(=O)C2CSC3(C)CCC(=O)N23)cc1 (configuration not stated) do in these assays?
BCLXL inh: 6

What do the screens show for `Cc1ccc(C2C3CN(C(C)C)CC=C3C(C#N)=C(N)C2(C#N)C#N)cc1` (configuration not stated)?
BCLXL inh: 109*; Bcl-XL Bim block: -3; Bim-Bcl-W: -3; Bim-Bcl-B: -5; Bim-Bcl-2: -9; Bfl-1 Bim block: -3

What do the screens show for `O=C(Cn1cnc(Cl)c1Cl)c1ccc(F)cc1`?
BCLXL inh: 2; Bcl-XL Bim block: -2; Bim-Bcl-W: -1; Bim-Bcl-B: -4; Bim-Bcl-2: -3; Bfl-1 Bim block: -6

What do the screens show for `O=[N+]([O-])c1nn(-c2ccc3c(c2)OCCO3)n(O)c1=NCc1ccc(F)cc1Cl`?
BCLXL inh: 79*; Bcl-XL Bim block: -1; Bim-Bcl-W: 0; Bim-Bcl-B: -8; Bim-Bcl-2: -1; Bfl-1 Bim block: -2

Results for CCOc1ccc(S(=O)(=O)N(CC)CC(=O)NCc2ccncc2)cc1C ?
BCLXL inh: 4

How did Cc1ccc(NC(=O)/C(C#N)=C(\N)C(Cl)(Cl)Cl)nc1 do in these assays?
BCLXL inh: 72*; Bcl-XL Bim block: 5; Bim-Bcl-W: 4; Bim-Bcl-B: 2; Bim-Bcl-2: 7; Bfl-1 Bim block: 1

Results for CC1=CC2=C(OC1N(C)C)c1cccc3cccc(c13)C2=O (configuration not stated) ?
BCLXL inh: 122*; Bcl-XL Bim block: -4; Bim-Bcl-W: 0; Bim-Bcl-B: -1; Bim-Bcl-2: 0; Bfl-1 Bim block: 0

Results for Cc1cc2nc3c(=O)n(CCc4ccccc4)c(=O)[nH]c3nc2cc1N ?
BCLXL inh: active

How did CCOC(=O)C1=C(C)OC(N)=C(C#N)C1c1cc2cc(C)ccc2nc1N1CCCCC1 (configuration not stated) do in these assays?
BCLXL inh: 33*; Bcl-XL Bim block: -1; Bim-Bcl-W: 2; Bim-Bcl-B: -2; Bim-Bcl-2: -2; Bfl-1 Bim block: 8

How did C=CCn1c(SCC(=O)N(CCOC)c2c(N)n(CC(C)C)c(=O)[nH]c2=O)nc2ccccc21 do in these assays?
BCLXL inh: -1

Results for C=CCOc1cccc(C(=O)Nc2ncn[nH]2)c1 ?
BCLXL inh: 0

How did COc1ccc(OC)c2nc3c(cc12)CCC3 do in these assays?
BCLXL inh: 52*

What do the screens show for `Cc1cc(-c2nnc(CCC(=O)NC(C)c3cccc4ccccc34)o2)no1` (configuration not stated)?
BCLXL inh: -2; Bcl-XL Bim block: 17; Bim-Bcl-W: 11; Bim-Bcl-B: 78*; Bim-Bcl-2: 73*; Bfl-1 Bim block: 44*

Results for Cc1c(Cl)cccc1Nc1nc(NCCO)c2ccccc2n1 ?
BCLXL inh: -4

What do the screens show for `O=C(NC1CCCCCCC1)c1ccc2c(c1)OCO2`?
BCLXL inh: 5; Bcl-XL Bim block: -2; Bim-Bcl-W: -1; Bim-Bcl-B: -2; Bim-Bcl-2: -6; Bfl-1 Bim block: -7

What do the screens show for `COc1ccc(NC(=O)Nc2c(O)ccc3ccccc23)cc1`?
BCLXL inh: 30*

How did CCN(CC)CCC(=O)Nc1cccc2c1C(=O)c1ccccc1C2=O do in these assays?
BCLXL inh: 36*

Results for COC(=O)C1=C(C)NC(=O)/C1=C\N(C)C ?
BCLXL inh: 91*; Bcl-XL Bim block: -1; Bim-Bcl-W: 1; Bim-Bcl-B: -5; Bim-Bcl-2: 0; Bfl-1 Bim block: -2

Results for O=C(C1=NN[C@@H]2C(=O)N(c3cccc(F)c3)C(=O)[C@H]12)c1ccc2ccccc2n1 ?
BCLXL inh: 2; Bcl-XL Bim block: 18; Bim-Bcl-W: 12; Bim-Bcl-B: 13; Bim-Bcl-2: 7; Bfl-1 Bim block: 12

How did COc1cccc(N2C(=O)CC(N3CCc4ccccc43)C2=O)c1 (configuration not stated) do in these assays?
BCLXL inh: 0; Bcl-XL Bim block: -5; Bim-Bcl-W: 0; Bim-Bcl-B: 1; Bim-Bcl-2: 0; Bfl-1 Bim block: -2

Results for CCN(CC)C(=O)C1=C(C)NC(=O)NC1c1ccccc1F (configuration not stated) ?
BCLXL inh: 51*; Bcl-XL Bim block: -4; Bim-Bcl-W: 1; Bim-Bcl-B: 0; Bim-Bcl-2: 0; Bfl-1 Bim block: -3

How did CCCNC(=O)C(=O)NCC(c1ccc2c(c1)OCO2)N1CCN(c2ccc(F)cc2)CC1 (configuration not stated) do in these assays?
BCLXL inh: 4

How did COc1cccc(NC(=O)CNC(=O)N2CC(=O)Nc3ccccc32)c1 do in these assays?
BCLXL inh: 44*

How did C=CCNC(=O)/C(C#N)=C/c1ccccc1[N+](=O)[O-] do in these assays?
BCLXL inh: 45*; Bcl-XL Bim block: -8; Bim-Bcl-W: -7; Bim-Bcl-B: -9; Bim-Bcl-2: -7; Bfl-1 Bim block: -5

What do the screens show for `CN1/C(=C\P(=O)(N(C)C)N(C)C)C(C)(C)c2ccccc21`?
BCLXL inh: 45*; Bcl-XL Bim block: -3; Bim-Bcl-W: -1; Bim-Bcl-B: -2; Bim-Bcl-2: 1; Bfl-1 Bim block: -1

Results for COc1cccc(C2=CC(c3ccc(N(C)C)cc3)n3ncnc3N2)c1 (configuration not stated) ?
BCLXL inh: 4; Bcl-XL Bim block: 6; Bim-Bcl-W: 0; Bim-Bcl-B: -11; Bim-Bcl-2: -12; Bfl-1 Bim block: -15

Results for O=C(CSc1nc(O)c(C2CCCCC2)c(=O)[nH]1)Nc1ccc(F)cc1 ?
BCLXL inh: 5

Results for S=C(Nc1ccc2nsnc2c1)N1CCCCCC1 ?
BCLXL inh: 32*; Bcl-XL Bim block: -3; Bim-Bcl-W: -3; Bim-Bcl-B: -9; Bim-Bcl-2: 0; Bfl-1 Bim block: 0

How did c1ccc(Nc2ccccc2Nc2ccccn2)nc1 do in these assays?
BCLXL inh: 98*; Bcl-XL Bim block: -2; Bim-Bcl-W: 2; Bim-Bcl-B: -6; Bim-Bcl-2: -12; Bfl-1 Bim block: -17

Results for O=C(O)c1ccc(NS(=O)(=O)c2ccc3c(c2)C(=O)c2ccccc2C3=O)cc1 ?
BCLXL inh: 37*; Bcl-XL Bim block: 12; Bim-Bcl-W: 20; Bim-Bcl-B: 4; Bim-Bcl-2: 1; Bfl-1 Bim block: 4

How did Cn1c(=O)c2[nH]c(CN3CCN(Cc4ccccc4)CC3)nc2n(C)c1=O do in these assays?
BCLXL inh: 4; Bcl-XL Bim block: -2; Bim-Bcl-W: 1; Bim-Bcl-B: -2; Bim-Bcl-2: -3; Bfl-1 Bim block: 0

Results for Cc1ccc(C2C(C#N)=C(N)SC(N)=C2C#N)cc1 ?
Bcl-XL Bim block: -19; Bim-Bcl-W: -4; Bim-Bcl-B: -11; Bim-Bcl-2: -11; Bfl-1 Bim block: -6

What do the screens show for `O=C(O)CCNc1ccc(NCCC(=O)O)c2c1C(=O)c1ccccc1C2=O`?
BCLXL inh: 114*

What do the screens show for `CCOC(=O)Cn1c(=O)c(-c2ccccc2N)nc2ccccc21`?
BCLXL inh: 1

Screening data as filed in PubChem BioAssay.
